# In PubChem BioAssay (EPA / NIEHS):
# Where “and” joins values, the source holds several entries; their conditions need not be identical. Equal values may be shown once. Records with an inconclusive call do not appear. Some structures have more than one record in an assay (separate samples or runs), and their calls can disagree. Calls of active or inactive are those of the source. How the source made its calls, unless noted: active means hit-call score of the fitted dose curve at least 0.9, where 1 is the maximum; inactive means score below 0.9.
# Assays:
# [1] = TAMU_PeakParms_SingleDonor1434_QT: Texas A&M University (TAMU) 1.5-hr Human Induced Pluripotent Stem Cell (iPSC)-derived Cardiomyocytes Calcium (Ca+2) Flux Assay for Cardiotoxicity: QT (decay-rise ratio) (AID 2284235; active means hit-call score of the fitted dose curve at least 0.9, where 1 is the maximum)
# Summary of the method: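 Decay/rise ratio of calcium-flux fluorescence scored after 90 min exposure (37C) of donor 1434 iPSC cardiomyocytes to 0.2–100 uM (0.5% DMSO). Beat-cessation and severe-notch points removed; POD is EC05, a 5% rise over DMSO.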
# [2] = TAMU_HCS_1.5hr_SingleDonor1434_Cytotoxicity: Cytotoxicity Assessment using High-content Screening (HCS) Fluorescent Imaging for the Texas A&M University (TAMU) 1.5-hr Human Induced Pluripotent Stem Cell (iPSC)-derived Cardiotoxicity Assay (AID 2284234; active means hit-call score of the fitted dose curve at least 0.9, where 1 is the maximum)
# Summary of the method: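 Nuclear counts from Hoechst 33342 imaging define cytotoxicity here, with EC10 (10% cell-count loss relative to DMSO) as point of departure. iPSC cardiomyocytes received 0.2-100 uM test chemical in 0.5% DMSO for 1.5 h at 37 C.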
# [3] = CCTE_Mundy_HCI_Cortical_NOG_BPCount: CCTE's Neurite Outgrowth Assay in rat cortical cells for Branch Point Count, Mundy Lab (AID 2284237)
# Summary of the method: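 Measured 50.33 h after dosing, this morphology endpoint uses rat primary cortical cultures labelled for betaIII-tubulin. Branch points are quantified by high-content imaging, with DMSO as negative control and baseline.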
# [4] = UKN2_HCS_IMR90_cell_viability: Viability Assessment in the University of Konstanz (UKN) Leist Lab Neural Crest Cell Migration Assay in human induced IMR90 Pluripotent Stem Cells (UKN2) (AID 2284233);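 further: viability of neural crest cells differentiated from IMR90 iPSC measured by calcein-AM fluorescence imaging; cells exposed to compound for 24 h after a 24 h migration phase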
# Summary of the method: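 cMINC format, iPSC-derived neural crest (IMR90); 24 h migration (EGF/FGF, N2-S), then 24 h toxicant. Calcein-AM/H-33342 stain 30 min; fluorescence intensity by HCS; DMSO-normalised, bidirectional fitting.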
# [5] = CCTE_Mundy_HCI_Cortical_NOG_NeuronCount: CCTE's Neurite Outgrowth Assay in rat cortical cells for Neuron Count, Mundy Lab (AID 2284236; active means hit-call score of the fitted dose curve at least 0.9, where 1 is the maximum;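 further: neurons counted by imaging betaIII-tubulin and Hoechst stained cortical cells; cells exposed to compound for about 48 hours before fixation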)
# Summary of the method: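 Read-out: neuron number by high-content imaging of betaIII-tubulin (Alexa Fluor-488) and Hoechst-labelled rat primary cortical cells.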
# [6] = read-out: Interleukin 17A (IL17A), IL17A (gene 3605); assay: BSK_BT_xIL17A: BioMAP Diversity Plus: BT Assay for Interleukin 17A (IL17A) Biomarker Activity (AID 2284229); details: primary human B cells with PBMC
# Summary of the method: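 Co-culture of human B cells and PBMC, dosed for 24 h in 96-well format. Secreted IL-17A measured with Luminex xMAP; gain-direction fitting against DMSO as baseline.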
# [7] = read-out: Tumor necrosis factor (Homo sapiens) (UniProt P01375); assay: BSK_BT_xTNFa: BioMAP Diversity Plus: BT Assay for Tumor necrosis factor alpha (TNF-alpha) Biomarker Activity (AID 2284230); details: primary human B cells with PBMC
# Summary of the method: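 Read-out: Luminex xMAP quantitation of secreted TNF-alpha from a B cell/PBMC co-culture 24 h after compound addition. Signal analysed relative to DMSO vehicle, positive fitting direction.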
# [8] = read-out: Collagen I, COL1A1 (gene 1277); assay: BSK_MyoF_CollagenI: BioMAP Diversity Plus: MyoF Assay for Collagen I Biomarker Activity (AID 2284238); details: primary human lung fibroblasts
# Summary of the method: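 Primary human lung fibroblasts (MyoF system) treated 24 h; Collagen I quantified by ELISA and fitted in positive direction against DMSO. Parallel SRB total-protein staining assessed overt cytotoxicity.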
# [9] = read-out: Collagen III, COL3A1 (gene 1281); assay: BSK_MyoF_CollagenIII: BioMAP Diversity Plus: MyoF Assay for Collagen III Biomarker Activity (AID 2284239); details: primary human lung fibroblasts
# Summary of the method: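 Primary human lung fibroblasts (BioMAP MyoF system) exposed 24 h. Collagen III measured by ELISA; positive-direction fit relative to DMSO.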
# [10] = UKN4_HCS_LUHMES_cell_viability: Viability Assessment in the University of Konstanz (UKN) Leist Lab Neurite Outgrowth Assay in human LUHMES cells (UKN4) (AID 2284232)
# Summary of the method: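 Measured in replated, 2-day-differentiated LUHMES cells treated 24 h; stained 30 min with H-33342 and calcein-AM before high-content imaging.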
# Chain of Tumor necrosis factor (Homo sapiens) (P01375 whole entry, looked up): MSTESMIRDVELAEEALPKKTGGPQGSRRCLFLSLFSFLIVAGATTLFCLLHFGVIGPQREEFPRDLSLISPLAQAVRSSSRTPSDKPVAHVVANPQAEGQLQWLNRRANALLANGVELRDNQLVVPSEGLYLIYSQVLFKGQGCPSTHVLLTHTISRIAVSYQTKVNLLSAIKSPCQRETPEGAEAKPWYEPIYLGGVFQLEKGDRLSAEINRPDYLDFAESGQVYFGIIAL
smiles,measurement,setting,value
CNC(=C[N+](=O)[O-])NCCSCc1ccc(CN(C)C)o1,outcome,[1],inactive
CC/C(=C(\c1ccccc1)c1ccc(OCCN(C)C)cc1)c1ccccc1,AC50,[2],82.1 µM (active)
same,outcome,[1],inactive
N[C@@H](CCC(=O)O)C(=O)O,outcome,[3],inactive
c1ccc2scnc2c1,outcome,[4],inactive
same,outcome,[5],inactive
same,outcome,[3],inactive
O=S(=O)(O)C(F)(F)C(F)(F)OC(F)(F)C(F)(F)F,outcome,[6],inactive
same,outcome,[7],inactive
same,outcome,[8],inactive
same,outcome,[9],inactive
CC(C)(C)c1cccc(O)c1,outcome,[6],inactive
same,outcome,[7],inactive
same,outcome,[8],inactive
same,outcome,[9],inactive
CCCCC(CC)COC(=O)COc1ccc(Cl)cc1C (stereo unspecified),outcome,[4],inactive
same,outcome,[5],inactive
same,outcome,[3],inactive
CCCCCCCCCC(=O)OCC,outcome,[6],inactive
same,outcome,[7],inactive
same,outcome,[8],inactive
same,outcome,[9],inactive
O=C(O)C(F)(F)OC(F)(F)C(F)(F)OC(F)(F)C(F)(F)C(F)(F)C(F)(F)F,outcome,[6],inactive
same,outcome,[7],inactive
same,AC50,[8],30 µM (active) and 31.8 µM (active)
same,AC50,[9],42.2 µM (active) and 44.1 µM (active)
C=C1CC/C=C(\C)CC[C@@H]2[C@@H]1CC2(C)C,outcome,[6],inactive
same,outcome,[7],inactive
same,AC50,[8],25.7 µM (active)
same,AC50,[9],30.1 µM (active)
OCC(F)(OC(F)(F)C(F)(OC(F)(F)C(F)(F)C(F)(F)F)C(F)(F)F)C(F)(F)F (stereo unspecified),outcome,[6],inactive
same,AC50,[7],4.92 µM (active)
same,outcome,[7],inactive
same,AC50,[8],5.55 µM (active) and 3.38 µM (active)
same,AC50,[9],5.14 µM (active) and 4.82 µM (active)
C=CC(=O)OCC(CO)(COC(=O)C=C)COC(=O)C=C,AC50,[6],1.09 µM (active)
same,AC50,[7],1.88 µM (active)
same,AC50,[8],2.35 µM (active)
same,AC50,[9],1.25 µM (active)
CC1(C)[C@H](C=C(Cl)Cl)[C@H]1C(=O)OCc1cccc(Oc2ccccc2)c1,outcome,[6],inactive
same,outcome,[7],inactive
same,outcome,[8],inactive
same,outcome,[9],inactive
NC(=O)c1c(Cl)cccc1Cl,outcome,[6],inactive
same,outcome,[7],inactive
same,outcome,[8],inactive
same,outcome,[9],inactive
CC(=O)OCC=C(C)CCC=C(C)CCC=C(C)C,AC50,[6],20 µM (active)
same,AC50,[7],36.5 µM (active)
same,outcome,[8],inactive
same,outcome,[9],inactive
c1ccc2c(c1)-c1ccc3ccc4cccc5cc-2c1c3c45,outcome,[6],inactive
same,outcome,[7],inactive
same,outcome,[8],inactive
same,AC50,[9],10 µM (active)
CCC(=O)OCC=Cc1ccccc1,outcome,[6],inactive
same,outcome,[7],inactive
same,outcome,[8],inactive
same,outcome,[9],inactive
O=S1(=O)CC(Cl)(Cl)C(Cl)(Cl)C1,AC50,[6],0.346 µM (active)
same,AC50,[7],0.749 µM (active)
same,AC50,[8],1.52 µM (active)
same,AC50,[9],1.89 µM (active)
C=C(F)C(=O)OC(C(F)(F)F)C(F)(F)F,outcome,[6],inactive
same,outcome,[7],inactive
same,outcome,[8],inactive
same,outcome,[9],inactive
CC=CC(=O)C1=C(C)C=CCC1(C)C,outcome,[6],inactive
same,outcome,[7],inactive
same,outcome,[8],inactive
same,outcome,[9],inactive
OCCN1CCOCC1,outcome,[6],inactive
same,outcome,[7],inactive
same,outcome,[8],inactive
same,AC50,[9],0.016 µM (active)
CCCCCCCC1CCCC1=O (stereo unspecified),outcome,[6],inactive
same,outcome,[7],inactive
same,AC50,[8],32.6 µM (active)
same,AC50,[9],32.7 µM (active)
CCOC(=O)C=Cc1ccccc1,outcome,[6],inactive
same,outcome,[7],inactive
same,outcome,[8],inactive
same,outcome,[9],inactive
Nc1ccc(N)c([N+](=O)[O-])c1,outcome,[6],inactive
same,outcome,[7],inactive
same,outcome,[8],inactive
same,outcome,[9],inactive
C=C(C)C(=O)OCCC(F)(F)C(F)(F)C(F)(F)C(F)(F)C(F)(F)C(F)(F)C(F)(F)C(F)(F)F,outcome,[6],inactive
same,outcome,[7],inactive
same,outcome,[8],inactive
same,outcome,[9],inactive
O=C(O)C(F)(F)C(F)(F)C(F)(F)C(F)(F)C(F)(F)C(F)(F)C(F)(F)C(F)F,outcome,[6],inactive
same,outcome,[7],inactive
same,outcome,[8],inactive
same,outcome,[9],inactive
c1ccc(Sc2ccccc2)cc1,outcome,[6],inactive
same,outcome,[7],inactive
same,AC50,[8],30.3 µM (active)
same,AC50,[9],34.2 µM (active)
COc1ccccc1NC(=O)CC(C)=O,outcome,[6],inactive
same,outcome,[7],inactive
same,outcome,[8],inactive
same,outcome,[9],inactive
O=C1OC2(c3ccc(O)cc3Oc3cc(O)ccc32)c2ccccc21,outcome,[6],inactive
same,outcome,[7],inactive
same,outcome,[8],inactive
same,outcome,[9],inactive
CC1=CC(C)C(C=O)C(C)C1 (stereo unspecified) (tested in a mixture with another compound),outcome,[6],inactive
same,outcome,[7],inactive
same,outcome,[8],inactive
same,outcome,[9],inactive
CC(=O)CCC=C(C)CCC=C(C)C,outcome,[6],inactive
same,outcome,[7],inactive
same,outcome,[9],inactive
CC(=O)OC(C)(C)C1CC=C(C)CC1 (stereo unspecified),outcome,[6],inactive
same,outcome,[7],inactive
same,outcome,[8],inactive
same,outcome,[9],inactive
CCOC(=O)CCCCCCCCC(=O)OCC,outcome,[6],inactive
same,outcome,[7],inactive
same,outcome,[8],inactive
same,outcome,[9],inactive
CCCCCCCCCCCCS,outcome,[6],inactive
same,outcome,[7],inactive
same,AC50,[8],20 µM (active)
same,AC50,[9],27.9 µM (active)
CC(C)Cc1ccc(C(C)C(=O)O)cc1 (stereo unspecified),outcome,[6],inactive
same,outcome,[7],inactive
same,outcome,[10],inactive
same,outcome,[4],inactive
same,outcome,[3],inactive
same,outcome,[8],inactive
same,outcome,[9],inactive
N#CCCNCCC#N,outcome,[1],inactive
same,outcome,[5],inactive
same,outcome,[3],inactive
